This is a sample that favours compounds with a hit; in the whole collection about 7.9% have one here.
MARV entry inh: inhibitors of Marburg virus binding or cell entry; 1.8% of 300,000 active; Potency, µM (series often up to 37.8 µM), without a hit: at the top dose activity change, negative = inhibition, most hits filed as inhibitors; AID 540276; Marburg virus pseudotyped entry inhibition, cell reporter; calls by dose curve; tested in HEK293 cells; note: potency is the fitted concentration of half-maximal effect; % is set by controls: 0 for no effect and ±100 for the full control effect
HCV inh: inhibitors of hepatitis C virus infection. Huh7.5.1 HCVcc-Cre infection, luciferase reporter, 44 h. Potency, µM (series often up to 41.8 µM), without a hit: at the top dose activity change, negative = inhibition, actives largely listed as inhibitors. 3.4% of 340,000 active; note: potency is the fitted concentration of half-maximal effect; % is set by controls: 0 for no effect and ±100 for the full control effect
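Infectious HCVcc-Cre (~0.5 moi) was added to cells just after compound, with cells seeded 4 h earlier at 1,000 per well. Luciferase activity after 44 h culture reported infection; substrate was incubated 15 min at room temperature before reading.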
HCMV inh: inhibitors of human cytomegalovirus. HFF cells, HCMV-luciferase reporter, 72 h; stronger effect = lower value. activity change, negative = inhibition, % at 57.5 µM. 4.5% of 410,000 active. AID 1259415; in the data active = activity change below about -60%; inconclusive = no clear call, values can overlap the other calls; inactive = above about -39%; note: % is set by controls: 0 for no effect and ±100 for the full control effect
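After 16 h attachment at 37C, HFF cells received test compound and HCMV-luciferase (1 PFU/cell); reporter luminescence read 72 h later, data normalized against buffer-only and known inhibitor Salinomycin.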
FMDV antiviral: foot and mouth disease virus antiviral activity; FMDV antiviral cell-based qHTS; Potency, µM (titrated, usually from 57.9 µM), inactives show at the top dose activity change, negative = inhibition, most hits filed as inhibitors; 1.2% of 410,000 active; AID 1159524; calls by dose curve; tested in HEK293T cells; note: read-out not given here; potency is the fitted concentration of half-maximal effect; % is set by controls: 0 for no effect and ±100 for the full control effect; nearly all actives have a fitted effect of over 45% in size
Lassa entry inh: inhibitors of Lassa virus binding or cell entry; Lassa virus pseudotype entry inhibition, cell reporter; 1.2% of 300,000 active; AID 540256; Potency, µM (titrated, usually from 37.9 µM), for the others: top-dose activity change, negative = inhibition, usual class: inhibitors; calls by dose curve; tested in HEK293 cells; note: potency is the fitted concentration of half-maximal effect; % is set by controls: 0 for no effect and ±100 for the full control effect; nearly all actives have a fitted effect of over 50% in size
WI-38 cytotox: toxic to WI-38 fibroblasts in PNC inhibitor counter-screen. WI-38 normal lung fibroblasts, ATPLite luminescence ATP viability, 24 h. shares compounds with MARV entry inh. 120 tested, under 10 active. Potency, µM (top dose mostly 46.1 µM), for inactives: top-dose activity change, negative = cytotoxicity, actives largely listed as inhibitors
PNC inh conf: confirmation of perinucleolar compartment assembly inhibitors. Potency, µM (titrated, usually from 46.1 µM), without a hit: at the top dose activity, negative = PNC inhibition, most hits filed as inhibitors. shares compounds with MARV entry inh. PC3M PTB-GFP, PNC prevalence imaging, 16 h. 50% of 120 active
PC3M casp3-7: activates caspase 3/7 in PC3M cells in PNC counter-screen. shares compounds with MARV entry inh. PC3M-GFP caspase 3/7 activation, luminescence, 24 h. activity change, positive = activation, % at 46.1 µM. 120 tested, under 10 active. AID 2731
HCV confirm: confirmation of hepatitis C virus inhibitors | shares compounds with HCV inh | HCVcc-Cre infectious virus cell assay, luciferase, inhibition | Potency, µM (titrated, usually from 41.8 µM), without a hit: top-dose activity, negative = inhibition, most hits filed as inhibitors | 78% of 640 active | AID 720575; note: potency is the fitted concentration of half-maximal effect; nearly all actives have a fitted effect of over 80% in size
HCV cytotox: host cell cytotoxicity counter-screen for HCV inhibitors; shares compounds with HCV inh; HCV host cell line cytotoxicity counterscreen; Potency, µM (top dose mostly 41.8 µM), without a hit: top-dose activity change, negative = cytotoxicity, usual class: inhibitors; 22% of 640 active; AID 720576;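 note: potency is the fitted concentration of half-maximal effect; 44 h compound exposure; % is set by controls: 0 for no effect and ±100 for the full control effect; nearly all actives have a fitted effect of over 55% in size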
* = called active by the depositor; [ ] = dose if it differs, or a comment. Unless noted, calls come from the whole dose curve; as a rule, active = well fitted curve in the direction sought with a large enough effect; inconclusive = small, poorly fitted or top-dose-only effect, or another doubt; inactive = no such curve, though single readings can be large; an effect the other way counts as inactive or inconclusive.

For CCN(CC)c1ccc(N=Cc2ccccc2[N+](=O)[O-])cc1 the results were MARV entry inh inconclusive, HCV inh inconclusive, HCMV inh -3.9, FMDV antiviral 3.6%, Lassa entry inh inconclusive, WI-38 cytotox -20.1%, PNC inh conf -8.1% and PC3M casp3-7 -7.5.
Screening COc1cc(-c2cc(C)c3cccc(OC)c3n2)cc2c1OCCN(C(=O)CCn1nc(C)cc1C)C2 returned FMDV antiviral -13.6%.
COC1=CC(=O)OC(c2cccc(C(F)(F)F)c2)C1 (stereo unspecified) was read as HCMV inh 8.1 and FMDV antiviral 0.0%.
For CCn1nc(/C=C/c2ccccc2)nc2c(=O)n(C)c(=O)nc1-2 the results were MARV entry inh 0.708µM*, HCV inh 2.51µM*, HCMV inh -96.4*, FMDV antiviral 2.51µM*, Lassa entry inh 7.94µM*, HCV confirm 5.6µM* and HCV cytotox 7.05µM*.
Screening CC(C)NS(=O)(=O)c1ccc(OCC(=O)NCc2ccccc2)cc1 returned MARV entry inh -20.1%, HCV inh -2.4%, HCMV inh 49.1, FMDV antiviral -1.6% and Lassa entry inh 10.9%.
Screening Clc1ccc2c(NCc3ccccc3)ccnc2c1 returned MARV entry inh inconclusive, HCV inh 5.62µM*, HCMV inh -73.6*, FMDV antiviral inconclusive, Lassa entry inh inconclusive, HCV confirm 9.95µM* and HCV cytotox inconclusive.
Screening Clc1ccc(Cn2ncc3c(N4CCCCC4)ncnc32)cc1 returned MARV entry inh -21.4%[46.1 µM], HCV inh inconclusive, HCMV inh -15.5, FMDV antiviral inconclusive and Lassa entry inh -17.3%.
Cc1cccc(N2CCN(C(=O)CS(=O)(=O)Cc3nc(-c4ccccc4C)oc3C)CC2C)c1 (stereo unspecified) was read as MARV entry inh inconclusive, HCMV inh inconclusive, FMDV antiviral inconclusive and Lassa entry inh -26.5%[46.1 µM].
`COc1ccc(Cn2cnc3c(NS(C)(=O)=O)c(C)c(C)cc32)cc1` gave MARV entry inh -21.8%, HCV inh 3.16µM*, HCMV inh 98.1, FMDV antiviral inconclusive, Lassa entry inh -19.4%, HCV confirm 0.0112µM* and HCV cytotox 5.2%.
Screening Cc1ccc(-c2nn3c(=O)cc(CN4CCN(C(=O)/C=C/c5ccccc5)CC4)nc3s2)cc1 returned HCMV inh 4.8, FMDV antiviral -20.7% and Lassa entry inh inconclusive.
For Cc1ccc(N2CC(C(=O)NC3CC3)CC2=O)cc1 (stereo unspecified) the results were MARV entry inh 0.8%[46.1 µM], HCV inh 6.0%, HCMV inh 11.9, FMDV antiviral 0.7% and Lassa entry inh -14.0%[46.1 µM].
`CCN1C(=O)c2cccc3c(S(=O)(=O)N(C(=O)c4ccncc4)c4ccc(OC)cc4)ccc1c23` gave MARV entry inh inconclusive, HCV inh inconclusive, HCMV inh 10.6, FMDV antiviral 22.1%, Lassa entry inh inconclusive, WI-38 cytotox -2.8%, PNC inh conf -0.9% and PC3M casp3-7 -3.5.
For CCc1ccc(OCC(=O)NCC(c2ccc(Cl)cc2)N2CCOCC2)cc1 (stereo unspecified) the results were MARV entry inh -18.8%[46.1 µM], HCMV inh -10.9, FMDV antiviral inconclusive and Lassa entry inh 10.8%[46.1 µM].
For COc1ccc(NC(=O)Cn2ccn(-c3ccc(C)c(C)c3)c(=O)c2=O)cc1Cl the results were HCMV inh inconclusive, FMDV antiviral 7.8% and Lassa entry inh -3.8%[46.1 µM].
For CN(C)CCNC(=O)c1ccc(COc2ccc(Cl)cc2Cl)cc1 the results were MARV entry inh 8.2µM*, HCV inh 7.94µM*, HCMV inh 51.2, FMDV antiviral -14.5%, Lassa entry inh inconclusive, HCV confirm 15.8µM* and HCV cytotox -40.8%.
Screening O=C(NN=C1CCCC1)c1ccc(O)cc1 returned HCV inh 2.2%, HCMV inh 0.2 and FMDV antiviral -9.4%.
Screening O=C(NNc1nc2cc3c(cc2s1)OCO3)c1cccc(F)c1 returned MARV entry inh inconclusive, HCV inh 5.0%, HCMV inh 3.0, FMDV antiviral 29.0% and Lassa entry inh 14.4%.
Screening CCCSc1cc(N2CCN(C)CC2)nc(-c2ccc(OC)cc2)n1 returned MARV entry inh inconclusive, HCV inh 14.1µM*, HCMV inh -35.3, FMDV antiviral -5.2%, Lassa entry inh inconclusive, WI-38 cytotox 3.5%, PNC inh conf inconclusive and PC3M casp3-7 -1.0.
`COc1ccc(-c2sc(Nc3cccc4ccccc34)n[n+]2C)c(C)c1C` gave HCV inh 13.1%, HCMV inh 5.9 and FMDV antiviral 2.6%.
For CN1CCc2nc(SCC(=O)Nc3cccc(F)c3)c(C#N)c(-c3cccs3)c2C1 the results were MARV entry inh -23.3%, HCV inh inconclusive, HCMV inh -0.9, FMDV antiviral 14.5%, Lassa entry inh 4.1%, HCV confirm inconclusive and HCV cytotox 34.9%.
`CCCCN(CC)CCNC(=O)c1cc2c(-c3ccc(Cl)cc3)nn(C)c2s1` gave MARV entry inh 3.55µM*, HCV inh 2.82µM*, HCMV inh -100.0*, FMDV antiviral 2.8%, Lassa entry inh inconclusive, HCV confirm 7.05µM* and HCV cytotox 13.9%.
Screening Cc1ccc(C(O)(C(=O)NNC(=O)CN2CCN(C)CC2)c2ccc(C)cc2)cc1 returned MARV entry inh inconclusive, HCV inh 10.1%, HCMV inh inconclusive, FMDV antiviral -15.2%, Lassa entry inh 3.1%, WI-38 cytotox -9.8%, PNC inh conf -3.7% and PC3M casp3-7 -7.0.
Screening CC1=C(C(=O)Nc2cccnc2)C(c2ccc(C)cc2)n2nc(SCc3ccccc3F)nc2N1 (stereo unspecified) returned MARV entry inh 6.0%[46.1 µM], HCMV inh 7.2, FMDV antiviral -6.8% and Lassa entry inh inconclusive.
